# About 83,000 compounds went through this panel and 20% of them were active in at least one assay; those are over-represented in the sample as a whole.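 Percent growth is the endpoint: 0 to 100 indicates growth inhibition (40 means 60% inhibition), 0 means no net growth, and negative values indicate cell death.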 A number with no mark means an inactive call. Calls of active or inactive are those of the source.
# Test system: NCI-H460 lung
# Assay: NCI-60 one-dose screen, 48 h (100 = growth as untreated, 0 = no growth, -100 = all killed)
# Details: 10 µM
# Method: Growth inhibition of the NCI-H460 human Non-Small Cell Lung tumor cell line is measured as a screen for anti-cancer activity. Cells are grown in 96 well plates and exposed to the test compound for 48 hours. Compounds are tested at a single concentration, which is 10^-5 M for most compounds. The reported endpoint is percent growth (GI% or GIPRCNT), where numbers from 0 - 100% represent growth inhibition, and numbers from -100% - 0 represent cell death. For example, a value of 40 represents 60% growth inhibition. A value of 0 means no net growth occurred over the course of the experiment. A value of -40 indicates 40% of cells at the beginning of the experiment died by the end of the experiment. A value of -100 means all cells are dead at the end of the experiment.
# NCI-60 Human Tumor Cell Lines Screen was performed using the standard one-dose NCI protocol, which is described in more detail at https://dtp.cancer.gov/discovery_development/nci-60/default.htm.
# Compounds with GIPRCNT values below 10 were considered active. Activity score was based on GIPRCNT using the following formula: […]
# Score is 0 for GIPRCNT values of 100 or above, 50 for GIPRCNT values of 0, and 100 for GIPRCNT values of -100.
row,Compound,growth
1,CC(=C\C(=O)Oc1ccc2c3c1OC1C(O)CCC4(O)C(C2)N(CC2CCC2)CCC314)/C=C1\CCCc2ccccc21 (stereo not given),12.1%
2,O=C(/C=C/c1ccccc1Cl)c1nc2ccccc2n1Cc1ccc(F)cc1,-54.6% (active)
3,COc1ccc(/C=C/C(=O)c2nc3ccccc3n2Cc2ccc(Br)cc2)cc1,57.8%
4,CN(C)CCc1cn(C2CCC2)c2cccc(O)c12,70.7%
5,O=C(/C=C/c1ccc(Cl)cc1)c1nc2ccccc2n1Cc1ccc(F)cc1,26.8%
6,COC(=O)CCn1c(-c2ccc(-n3cc(-c4ccc(O[C@H]5O[C@@H]6OC7(C)CC[C@H]8[C@H](C)CC[C@@H]([C@H]5C)[C@@]68OO7)cc4)nn3)cc2)nc2ccccc21,11.4%
7,CC[C@]12C=CCN3CC[C@@]4(c5ccc(OC)cc5N(C)[C@H]4[C@@](O)(C(=O)OC)[C@@H]1OC(=O)CCC[P+](C1CCCCC1)(C1CCCCC1)C1CCCCC1)[C@@H]32,4.64% (active)
8,O=C(/C=C/c1ccco1)c1nc2ccccc2n1Cc1ccc(Br)cc1,32.4%
9,CCOP(=O)(OCC)C(NC(C)=O)C(=O)SCCN (stereo not given),121%
10,O=C(/C=C/c1ccc(Cl)cc1)c1nc2ccccc2n1Cc1ccc(Br)cc1,58.1%
11,C[C@H]1[C@H](OC(=O)CCC(=O)Nc2cnccn2)O[C@@H]2OC3(C)CC[C@H]4[C@H](C)CC[C@@H]1[C@@]24OO3,29.6%
12,O=C(/C=C/c1ccc(Cl)cc1Cl)c1nc2ccccc2n1Cc1ccc(F)cc1,43.8%
13,C=CC[Se]C(=O)c1cncc(C(=O)[Se]CC=C)c1,-14% (active)
14,CC1=C(COCCOC(=O)c2ccc(S(=O)(=O)F)cc2)C2=C(C)C3(CC3)[C@@](C)(O)C(=O)C2=C1,2.07% (active)
15,O=C(NCCCCC(c1ccc(F)cc1)c1ccc(F)cc1)Nc1ccc([N+](=O)[O-])c(C(F)(F)F)c1,7.56% (active)
16,COc1cc2cc(C(=O)N3C[C@@H](CCl)c4c3cc(OC(=O)N3CCN(C)[C@@H]5CSSC[C@@H]53)c3ccccc43)[nH]c2c(OC)c1OC,-13.4% (active)
17,CC12OOC(C)(OO1)C2CCC(=O)NCCNc1ccnc2cc(Cl)ccc12 (stereo not given),101%
18,COC(=O)c1ccc(-n2cc(CCCN(CCNc3ccnc4cc(Cl)ccc34)C(=O)CCC(=O)O[C@@H]3O[C@@H]4OC5(C)CC[C@H]6[C@H](C)CC[C@@H]([C@H]3C)[C@@]46OO5)nn2)cc1,52.1%
19,COc1cc2cc(C(=O)N3C[C@@H](CCl)c4c3cc(OC(=O)N3CCN(C)[C@@H]5CSSC[C@H]53)c3ccccc43)[nH]c2c(OC)c1OC,-68.9% (active)
20,O=C(NC([Se])=NC1CCCCC1)c1ccccc1,11.6%

row,Compound,growth
1,COP(=O)(CC(F)(F)C(F)(F)F)OC,95.9%
2,CC[C@]12C=CCN3CC[C@@]4(c5ccc(OC)cc5N(C)[C@H]4[C@@](O)(C(=O)OC)[C@@H]1OC(=O)CCC[P+](c1ccc(C)cc1)(c1ccc(C)cc1)c1ccc(C)cc1)[C@@H]32,-85.2% (active)
3,C=CC[Se]C(=O)c1ccc(C(=O)[Se]CC=C)s1,-53.2% (active)
4,Cc1c2oc3c(C)ccc(C(=O)N[C@@H]4C(=O)N[C@H](C(C)C)C(=O)N5CCC[C@H]5C(=O)N(C)CC(=O)N(C)[C@@H](C(C)C)C(=O)OC4C)c3nc-2c(C(=O)N[C@@H]2C(=O)N[C@H](C(C)C)C(=O)N3CC(=O)C[C@H]3C(=O)N(C)CC(=O)N(C)[C@@H](C(C)C)C(=O)OC2C)c(N)c1=O (stereo not given in full),5.56% (active)
5,CC12OOC(C)(OO1)C2CCC(=O)OCCNc1ccnc2cc(Cl)ccc12 (stereo not given),45.2%
6,C[C@H]1[C@@H](Oc2ccc(-c3cn(-c4ccnc5cc(Cl)ccc45)nn3)cc2)O[C@@H]2OC3(C)CC[C@H]4[C@H](C)CC[C@@H]1[C@@]24OO3,25.3%
7,C[C@H]1[C@H](OC(=O)CCC(=O)N(CCCc2cn(-c3ccc(CN4CCOCC4)cc3)nn2)CCNc2ccnc3cc(Cl)ccc23)O[C@@H]2OC3(C)CC[C@H]4[C@H](C)CC[C@@H]1[C@@]24OO3,7.93% (active)
8,COC(=O)C[C@](O)(CCC(C)C)C(=O)O[C@H]1C(OC)=C[C@@]23CCCN2CCc2cc4c(cc2[C@@H]13)OCO4,-26.2% (active)
9,COc1cc(OC)c(S(=O)(=O)N(CCCl)CCCl)cc1C(=O)/C=C/c1cc(OC)c(OC)c(OC)c1,1.08% (active)
10,Cc1ccc2[nH]c(=S)n(-c3ccc(F)cc3)c(=O)c2c1,106%
11,O=C(/C=C/c1ccc(Cl)cc1Cl)c1nc2ccccc2n1Cc1ccc(Br)cc1,78.1%
12,CC[C@]12C=CCN3CC[C@@]4(c5ccc(OC)cc5N(C)[C@H]4[C@@](O)(C(=O)OC)[C@@H]1OC(=O)CCCC[P+](C1CCCCC1)(C1CCCCC1)C1CCCCC1)[C@@H]32,5.27% (active)
13,CC[C@]12C=CCN3CC[C@@]4(c5ccc(OC)cc5N(C)[C@H]4[C@@](O)(C(=O)OC)[C@@H]1OC(=O)CCC[P+](c1ccc(F)cc1)(c1ccc(F)cc1)c1ccc(F)cc1)[C@@H]32,30.9%
14,CC[C@]12C=CCN3CC[C@@]4(c5ccc(OC)cc5N(C)[C@H]4[C@@](O)(C(=O)OC)[C@@H]1OC(=O)CCCC[P+](c1ccc(C)cc1)(c1ccc(C)cc1)c1ccc(C)cc1)[C@@H]32,-86.6% (active)
15,CC(=O)Oc1ccccc1C(=O)NC([Se])=NC1CCCCC1,6.6% (active)
16,COc1ccc2cc([C@H](C)C(=O)[Se]CCC#N)ccc2c1,-27.2% (active)
17,C[C@H]1[C@H](OC(=O)CCC(=O)N(CCCc2cn(-c3ccc([N+](=O)[O-])cc3)nn2)CCNc2ccnc3cc(Cl)ccc23)O[C@@H]2OC3(C)CC[C@H]4[C@H](C)CC[C@@H]1[C@@]24OO3,53.5%
18,O=C(/C=C/c1ccc(F)cc1)c1nc2ccccc2n1Cc1ccc(F)cc1,6.65% (active)
19,CC[C@]12C=CCN3CC[C@@]4(c5ccc(OC)cc5N(C)[C@H]4[C@@](O)(C(=O)OC)[C@@H]1OC(=O)CCCC[P+](c1ccc(OC)cc1)(c1ccc(OC)cc1)c1ccc(OC)cc1)[C@@H]32,-87% (active)
20,O=C(/C=C/c1ccc(Br)cc1)c1nc2ccccc2n1Cc1ccc(Br)cc1,-14.4% (active)

# — PubChem BioAssay (NCI)
